Laboratory results reported in PubChem BioAssay (EPA / NIEHS).
Calls of active or inactive are those of the source. How the source made its calls: active means hit-call score of the fitted dose curve at least 0.9, where 1 is the maximum; inactive means score below 0.9.

Columns and labels:
[1] = APR_HepG2_CellCycleArrest_24hr: Apredica 24-hour HepG2 Assay for Cell Cycle Arrest (AID 2282905); conditions: imaging, actives raise or lower the signal;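 further: cell cycle arrest scored as ratio of 2N to 4N nuclear DNA content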
How it was run: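 HepG2 cells were exposed to compounds at 0.39–200 uM (ten concentrations, duplicate) in 0.5% v/v DMSO for 24 hr. After formaldehyde fixation and Triton permeabilization, Hoechst 33342-stained nuclei were imaged at 20x; DNA content was quantified, with bidirectional fitting against DMSO.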

[2] = APR_HepG2_NuclearSize_24hr: Apredica 24-hour HepG2 Assay for Nuclear Size (AID 2282907); conditions: high-content imaging, actives raise or lower the signal
How it was run: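 HepG2 human liver cells were exposed for 24 hr to compounds at 0.39–200 uM (ten concentrations, duplicate) in 0.5% v/v DMSO. They were then formaldehyde-fixed, Triton-permeabilized and Hoechst 33342-stained, and nuclear diameter was imaged at 20x. Bidirectional fits were made against DMSO.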

[3] = APR_HepG2_CellLoss_24hr: Apredica 24-hour HepG2 Assay for Cell Loss (AID 2282908); conditions: high-content imaging;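 on AC50: fit in both directions so a hit may be cell loss or gain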
How it was run: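 Compounds were tested at 0.39–200 uM in duplicate with 0.5% v/v DMSO final. Cells were then fixed in 3.7% formaldehyde, Hoechst 33342 nuclei were imaged at 20x by HCS, and cell number was fitted bidirectionally against DMSO.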

[4] = APR_HepG2_MicrotubuleCSK_24hr: Apredica 24-hour HepG2 Assay for Microtubule CSK Stabilty (AID 2282909); conditions: HepG2 microtubule cytoskeleton imaging, actives raise or lower the signal
How it was run: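 HepG2 cells exposed 24 h to compounds at 0.39–200 uM (duplicate, 0.5% v/v DMSO final), then fixed, permeabilized and immunostained for alpha-tubulin with Hoechst 33342. Cytoskeleton imaged at 20x; bidirectional fit versus DMSO baseline.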

[5] = APR_HepG2_MitoticArrest_24hr: Apredica 24-hour HepG2 Assay for Mitotic Arrest (AID 2282910); conditions: high-content imaging, actives raise or lower the signal
How it was run: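 HepG2 human liver cells were exposed to compounds at 0.39–200 uM (10 concentrations, duplicate) in 0.5% v/v DMSO for 24 hr, then fixed and immunostained for phospho-histone H3 with Hoechst 33342. Mitotic arrest came from HCS fluorescent imaging, fitted bidirectionally against DMSO.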

[6] = APR_HepG2_MitoMembPot_24hr: Apredica 24-hour HepG2 Assay for Mitochondrial Membrane Potential (AID 2282911); conditions: imaging, actives raise or lower the signal
How it was run: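 Cells are dosed for 24 hr across 0.39 to 200 uM with solvent held at 0.5% DMSO. They are then stained with 250 nM MitoTracker Red CMXRos for 30 min, fixed in 3.7% formaldehyde and imaged.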

[7] = APR_HepG2_MitoMass_24hr: Apredica 24-hour HepG2 Assay for Mitochondrial Mass (AID 2282912); conditions: high-content imaging, actives raise or lower the signal
How it was run: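 Human HepG2 liver cells were exposed for 24 hr to compounds at 0.39–200 uM (duplicates, 0.5% v/v DMSO final). They were stained live with 250 nM MitoTracker Red CMXRos for 30 min, fixed in 3.7% formaldehyde, and imaged by HCS fluorescence; signals were fitted bidirectionally against DMSO.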

[8] = APR_HepG2_CellCycleArrest_72hr: Apredica 72-hour HepG2 Assay for Cell Cycle Arrest (AID 2282914); conditions: high-content imaging, actives raise or lower the signal
How it was run: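 Read-out is Hoechst-stained nuclear DNA content measured by automated fluorescence imaging (20x, six images per well), fitted in both directions relative to DMSO. Human HepG2 liver cells received 0.39–200 uM compound for 72 hr at 0.5% v/v DMSO.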

[9] = APR_HepG2_CellLoss_72hr: Apredica 72-hour HepG2 Assay for Cell Loss (AID 2282915); conditions: high-content imaging
How it was run: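 HepG2 cells were exposed for 72 hr to compounds at 0.39–200 uM (ten concentrations, duplicate) in 0.5% v/v final DMSO. Nuclei were stained with Hoechst 33342 after 3.7% formaldehyde fixation, imaged at 20x, and counted; fits bidirectional versus DMSO.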

[10] = APR_HepG2_P-H2AX_72hr: Apredica 72-hour HepG2 Assay for H2AX Phosphorylation (AID 2282916); conditions: imaging, actives raise or lower the signal;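 further: phospho-histone H2A.x immunostain intensity per cell marking DNA damage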
How it was run: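 HepG2 human liver cells were exposed for 72 hr to compounds at 0.39–200 uM (10 concentrations, duplicate per plate) in 0.5% v/v DMSO. Fixed, permeabilized cells were immunolabeled for phospho-histone H2A.x with Hoechst 33342 and imaged by HCS fluorescence; bidirectional fit versus DMSO.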

[11] = APR_HepG2_MitoMembPot_72hr: Apredica 72-hour HepG2 Assay for Mitochondrial Membrane Potential (AID 2282917); conditions: imaging, actives raise or lower the signal
How it was run: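 HepG2 cells exposed 72 h to compounds at 0.39–200 uM (0.5% v/v DMSO, duplicates); MitoTracker Red CMXRos 250 nM loaded 30 min before 3.7% formaldehyde fixation, imaged by HCS fluorescence. Bidirectional fit versus DMSO.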

[12] = APR_HepG2_MitoticArrest_72hr: Apredica 72-hour HepG2 Assay for Mitotic Arrest (AID 2282918); conditions: high-content imaging, actives raise or lower the signal
How it was run: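 Read-out is phospho-histone H3 immunofluorescence with Hoechst nuclear segmentation, imaged at 20x. Human HepG2 liver cells received ten concentrations (0.39–200 uM, final DMSO 0.5% v/v) for 72 hr before fixation. Gain or loss of signal was fitted relative to DMSO.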

[13] = APR_HepG2_MicrotubuleCSK_72hr: Apredica 72-hour HepG2 Assay for Microtubule CSK Stabilty (AID 2282919); conditions: HepG2 microtubule cytoskeleton, high-content imaging, actives raise or lower the signal
How it was run: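 HepG2 human liver cells were dosed for 72 h at ten concentrations from 0.39 to 200 uM in duplicate (0.5% v/v DMSO final). Fixed, permeabilized cells were immunostained for alpha-tubulin (Cy5) with a Hoechst counterstain and imaged at 20x.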

[14] = APR_HepG2_P-H2AX_24hr: Apredica 24-hour HepG2 Assay for H2AX Phosphorylation (AID 2282920); conditions: high-content imaging, actives raise or lower the signal
How it was run: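 HepG2, 24 hr, cpd 0.39–200 uM (10 conc, duplicate), DMSO 0.5% v/v final. Fix 3.7% formaldehyde, Triton X-100 permeabilize, anti-phospho-H2A.x 1:200 + Hoechst 2 ug/mL. Imaged, bidirectional fit vs DMSO.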

[15] = APR_HepG2_StressKinase_72hr: Apredica 72-hour HepG2 Assay for Stress Kinase (AID 2282921); conditions: HepG2 stress kinase (phospho-c-Jun) imaging, actives raise or lower the signal
How it was run: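 Cells were exposed for 72 h to ten concentrations (0.39–200 uM, duplicate) at 0.5% v/v DMSO final, then fixed with 3.7% formaldehyde, permeabilized and immunostained for phospho-c-Jun (Cy3 secondary) with Hoechst nuclear counterstain.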

[16] = APR_HepG2_StressKinase_24hr: Apredica 24-hour HepG2 Assay for Stress Kinase (AID 2282922); conditions: HepG2 stress kinase (phospho-c-Jun) imaging, actives raise or lower the signal
How it was run: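 HepG2 cells exposed 24 hr to compound at 0.39–200 uM (10 concentrations, duplicate), 0.5% v/v DMSO final. Fixed in 3.7% formaldehyde, permeabilized with Triton X-100, immunolabeled for phospho-c-Jun with Hoechst 33342; HCS fluorescence imaging, bidirectional fit versus DMSO.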

[17] = APR_HepG2_p53Act_72hr: Apredica 72-hour HepG2 Assay for p53 Activation (AID 2282923); conditions: high-content imaging, actives raise or lower the signal;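 further: average cellular p53 protein immunofluorescence intensity in HepG2 cells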
How it was run: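 Cells were dosed for 72 hr with compounds at 0.39–200 uM in duplicate (final DMSO 0.5% v/v), then fixed in 3.7% formaldehyde, permeabilized with Triton X-100 and immunostained for p53 (Cy5) with Hoechst 33342 nuclear counterstain.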

[18] = APR_HepG2_MitoMass_72hr: Apredica 72-hour HepG2 Assay for Mitochondrial Mass (AID 2282924); conditions: high-content imaging, actives raise or lower the signal;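 further: MitoTracker Red CMXRos stain intensity per cell imaged as mitochondrial mass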
How it was run: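 HepG2 cells were exposed for 72 hr to compounds at 0.39–200 uM (ten concentrations, duplicate, 0.5% v/v DMSO final). Live cells were stained with 250 nM MitoTracker Red CMXRos for 30 min, then fixed in 3.7% formaldehyde and imaged by HCS fluorescence.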

[19] = APR_HepG2_NuclearSize_72hr: Apredica 72-hour HepG2 Assay for Nuclear Size (AID 2282925); conditions: high-content imaging, actives raise or lower the signal
How it was run: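 HepG2 cells were exposed to compounds at ten concentrations from 0.39 to 200 uM (duplicate, 0.5% DMSO final) for 72 hr. After fixation in 3.7% formaldehyde, nuclei were stained with Hoechst 33342 (2 ug/mL) and imaged at 20x.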

[20] = APR_HepG2_p53Act_24hr: Apredica 24-hour HepG2 Assay for p53 Activation (AID 2282913); conditions: high-content imaging, actives raise or lower the signal;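 further: p53 protein immunofluorescence averaged per cell in HepG2 with Hoechst nuclei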
How it was run: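 Human HepG2 liver cells; 24 hr cpd treatment, 0.39–200 uM, 0.5% DMSO final. Fixed in 3.7% formaldehyde, permeabilized with 0.5% Triton X-100, stained with anti-p53/Cy5 plus Hoechst 33342. Six images per well at 20x; gain or loss vs DMSO.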

Measured: AC50

CCCCCCCCn1sccc1=O
inactive: [7] | [8] | [13] | [19]
active: [1] 6.2 µM | [2] 10.7 µM | [3] 16.1 µM | [4] 79.4 µM | [5] 7.54 µM | [6] 53.4 µM | [9] 5.76 µM | [10] 4.92 µM | [11] 96.1 µM | [12] 3.77 µM | [14] 6.1 µM | [15] 5.97 µM | [16] 3.47 µM | [17] 3.54 µM | [18] 3.51 µM

ClC1=C(Cl)[C@]2(Cl)[C@H]3[C@H]([C@@H]4C=C[C@H]3C4)[C@@]1(Cl)C2(Cl)Cl
inactive: [1] | [4] | [6] | [11] | [13] | [16] | [18] | [19]
active: [2] 53.8 µM | [3] 46.5 µM | [5] 25.4 µM | [7] 48.1 µM | [8] 16.2 µM | [9] 36.7 µM | [10] 42.6 µM | [12] 32.9 µM | [14] 50.7 µM | [15] 53.4 µM | [17] 45.3 µM

CCCCOC(=O)c1ccccc1C(=O)OCc1ccccc1
active: [3] 48.5 µM | [8] 92.5 µM | [9] 60.3 µM | [17] 98.9 µM
not listed: [20]
inactive: all other assays above

Clc1ccc(C(c2ccc(Cl)cc2)C(Cl)Cl)cc1
active: [1] 100 µM | [3] 93.7 µM | [4] 156 µM | [5] 89.6 µM | [6] 63.9 µM | [7] 89.1 µM | [8] 90.9 µM | [9] 93.8 µM | [10] 104 µM | [12] 68.3 µM | [13] 156 µM | [14] 108 µM | [15] 114 µM | [17] 87.1 µM
inactive: [2] | [11] | [16] | [18] | [19]

O=C1CCCO1
not listed: [20]
inactive: all other assays above

CCN(CC)N=O
not listed: [14]
inactive: all other assays above

[As]#[In]
not listed: [20]
inactive: all other assays above
